Screening data: PubChem BioAssay, National Center for Advancing Translational Sciences (NCATS)
D3 ag: qHTS of D3 Dopamine Receptor Agonist: qHTS; D(3) dopamine receptor (Homo sapiens), P35462; D3R DiscoveRx beta-arrestin cells, luminescence, 90 min; max activation, %; actives 0.58% (n = 410,000); AID 652048, 2013; in the data active = max activation above about 30%
Target sequence (P35462 whole entry, looked up): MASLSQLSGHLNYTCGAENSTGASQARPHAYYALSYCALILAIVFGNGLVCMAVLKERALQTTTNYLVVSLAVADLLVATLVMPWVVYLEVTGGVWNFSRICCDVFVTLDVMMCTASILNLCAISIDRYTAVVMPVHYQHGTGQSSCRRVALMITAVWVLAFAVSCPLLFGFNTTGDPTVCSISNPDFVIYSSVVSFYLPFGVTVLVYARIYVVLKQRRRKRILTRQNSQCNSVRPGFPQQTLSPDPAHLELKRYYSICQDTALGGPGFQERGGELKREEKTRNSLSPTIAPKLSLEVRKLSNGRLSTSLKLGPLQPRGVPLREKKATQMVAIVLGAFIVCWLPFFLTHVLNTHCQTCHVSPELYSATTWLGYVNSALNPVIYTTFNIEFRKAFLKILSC
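Agonist-mode cell screen: cells plated at 1500/well and incubated overnight at 37 °C, then exposed to library compounds for 90 min at 37 °C. Detection reagent was added for 30–60 min at room temperature, and luminescence was read.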
DT40 TDP1 no CPT: qHTS for Inhibitors of human tyrosyl-DNA phosphodiesterase 1 (TDP1): qHTS in cells in absence of CPT; DT40 Tdp1-/- hTDP1 cells, no CPT, ATP luminescence, 48 h; actives 15% (n = 420,000); AID 686978, 2013; Potency, µM (series often up to 46.2 µM), hits mostly inhibitors; note: nearly all actives have a fitted effect of over 55% in size
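Seeded 400 DT40-hTDP1 cells/well (vehicle DMSO, no 20 nM CPT); pinned compounds; ≥48 hr at 37 °C; CellTiter-Glo luminescence as viability measure.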
TDP1 cell CPT: qHTS for Inhibitors of human tyrosyl-DNA phosphodiesterase 1 (TDP1): qHTS in cells in presence of CPT; chicken DT40 Tdp1-/-;hTDP1 cells + 20 nM CPT, ATP luminescence, 48 h; Potency, µM (titrated, usually from 46.2 µM), usual class: inhibitors; actives 12% (n = 420,000); AID 686979, 2013; note: nearly all actives have a fitted effect of over 55% in size
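Chicken DT40 Tdp1-/- cells stably complemented with human TDP1 were seeded at 400 cells/well in medium containing 20 nM camptothecin, exposed to pin-transferred compounds, and grown at 37 °C for at least 48 hr. Viability was read as ATP luminescence.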
IL-1B inflam inh: qHTS for Inhibitors of Inflammasome Signaling: IL-1-beta AlphaLISA Primary Screen; THP-1 LPS/ATP IL-1B secretion, AlphaLISA, 16 h; stronger effect = lower value; activity change, % at 57.5 µM; actives 4.7% (n = 360,000); in the data active = activity change below about -50%; inconclusive = mostly about -30% to -49%
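THP-1 cells pretreated 1 hr with compounds (up to 57.5 uM final), then stimulated with LPS (250 ng/mL final) plus ATP (1.25 mM final); secreted IL-1B measured by AlphaLISA after 16 hr, decreased signal indicating inhibition.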
D3 antag: qHTS of D3 Dopamine Receptor Antagonist: qHTS | D(3) dopamine receptor (Homo sapiens), P35462 | D3R cells, DiscoveRx beta-arrestin luminescence, antagonist mode; stronger effect = lower value | max response, negative = inhibition, % | actives 2.5% (n = 360,000) | AID 652054, 2013; in the data active = max response below about -50%; inconclusive = no clear call, values can overlap the other calls
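Cells plated overnight at 1500 cells/well, then exposed to library compounds with dopamine controls for 90 minutes at 37 degrees C. DiscoveRx reagent added for 30–60 minutes at room temperature; luminescence read, quantitative HTS format.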
ClpP mod: qHTS Assay for Activators of ClpP. Potency, µM (titrated, usually from 57.5 µM). purified B. subtilis ClpP, FRET peptide cleavage, 20 min. AID 651965, 2013. ATP-dependent Clp protease proteolytic subunit (Bacillus subtilis (strain 168)), P80244. actives 1.9% (n = 340,000); active = well fitted falling curve with a large enough effect; inconclusive = small, poorly fitted or top-dose-only effect; inactive = no such curve, though single readings can be large or run the other way; note: the source files actives as falling curves though it sought activators and does not explain the sign; nearly all actives have a fitted effect of over 65% in size
Target sequence (P80244 whole entry, looked up): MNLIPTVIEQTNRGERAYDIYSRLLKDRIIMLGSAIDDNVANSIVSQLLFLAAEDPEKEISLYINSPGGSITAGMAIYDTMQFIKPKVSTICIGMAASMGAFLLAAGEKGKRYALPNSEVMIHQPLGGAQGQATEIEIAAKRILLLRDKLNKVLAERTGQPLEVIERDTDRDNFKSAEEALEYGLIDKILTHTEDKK
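FRET quenching reversal measured ClpP activation: 10 microg/mL B. subtilis ClpP at pH 8 with the FRET-FV decapeptide, read at 430 nm after 320 nm excitation. The 20-min minus 0-min signal was scaled between DMSO/no-enzyme wells and ADEP (5.8 microM final).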
Numbers stand for hits; n = inactive; u = inconclusive; x = no result given; [ ] = remark or other dose. Most compounds without a hit are left out; they make up all but 21% or so of the library. Unless noted, calls come from the whole dose curve; as a rule, active = well fitted inhibition curve with a large enough effect; inconclusive = small, poorly fitted or top-dose-only effect; inactive = flat fitted curve, though single readings scatter.

SMILES	D3 ag	DT40 TDP1 no CPT	TDP1 cell CPT	IL-1B inflam inh	D3 antag	ClpP mod
Cc1ccc(-n2nnnc2SCC(=O)Nc2cccnc2Cl)cc1	n	u	n	n	n	n
O=C(CSc1nnc(NC2CCCCC2)s1)N1CCOCC1	n	n	n	n	n	n
C#CCOCCOCCOCCNc1nc(N2CCN(C(=O)CCCCCCCCCCNC(=O)[C@@H](CCC(=O)O)n3cc(CCCCCN)nn3)CC2)nc(N2CCN(C(=O)CCCCCCCCCCNC(=O)[C@H](CO)n3cc(CCCCCN)nn3)CC2)n1	n	n	n	u	n	n
COCC(=O)N1CCC2(CCCN(Cc3ccc(C#N)cc3)C2)CC1	x	n	n	x	x	x
COc1ccccc1CN1CCN(S(=O)(=O)c2ccc(C)cc2)CC1	n	n	n	n	n	n
CC1=CC(=C(C#N)c2nc3ccccc3s2)C=C(C)N1Cc1ccco1	n	u	u	n	-56.2	n
CN=C1S/C(=C\c2ccc(O)c(OC)c2)C(=O)N1C	n	n	n	n	n	n
O=C(Cc1ccc(Cl)cc1)Nc1ccc(-c2nnc(-c3ccco3)o2)cc1	n	n	n	n	n	32µM
COCCOc1ccc(C(F)(F)F)cc1NC(=O)c1ccccc1	n	n	n	n	n	n
CCOC(=O)c1oc2cccc(O)c2c1CN1CCOCC1	n	n	n	n	n	n
CCc1ccc(N/C(N)=N/c2nc(CSc3ncccn3)cc(=O)[nH]2)cc1	n	13µM	u	n	n	x
COc1cccc(CNC(=O)CN2C(=O)COc3ccc(S(=O)(=O)N4CCOCC4)cc32)c1	n	n	n	n	n	n
CCOC(=O)CN(Cc1ccccc1)C(C(=O)NC1CCCCC1)c1ccc(OC)cc1 (stereo not drawn)	n	u	u	x	x	n
O=C(C1CCCCC1)N1C[C@@H](O)[C@H](n2cc(-c3ccc(F)cc3)nn2)C[C@@H]1c1ccccc1	n	14.6µM	u	n	n	n
Cc1ccc(-c2c[n+](CC(=O)c3ccc(Br)cc3)c3n2CCCCC3)cc1	n	1.64µM	1.46µM	-94.7	u	x
COc1ccc(CNC(=O)CN2CCC(NC(=O)c3ccc(OC)cc3)CC2)cc1	n	n	n	n	n	x
N#Cc1cccc(-c2ccc3ncnc(NC4CCNCC4)c3c2)c1	x	n	n	x	x	x
Cc1cc2cc(CN(CC3CCCO3)C(=S)NCc3ccco3)c(=O)[nH]c2cc1C (stereo not drawn)	n	16µM	u	-75	n	n
CC(C)n1c(=N)c(C(=O)NCCc2ccccc2)cc2c(=O)n3ccccc3nc21	n	u	n	-52	n	n
CC(N)=NCCCC[C@H](N)C(=O)O	x	n	n	x	x	x
O=C(O)[C@@H]1C[C@@H](C(=O)O)N1	x	n	n	x	x	x
CCS(=O)(=O)N1CCN(c2cc3c(cc2[N+](=O)[O-])n(C)c(=O)n3C)CC1	n	u	n	n	n	x
O=C1CCCCC(=O)[C@H](O)C[C@H](c2ccccc2)O1	n	n	n	n	n	n
COc1ccccc1NC(=S)NNC(=O)c1ccc(O)cc1	n	n	n	n	-82.7	n
Cc1ccc2c(c1)c1c(n2CC(O)Cn2c(C)nc3ccccc32)C(=O)CCC1 (stereo not drawn)	n	18.4µM	25.9µM	n	n	u
SMILES	D3 ag	DT40 TDP1 no CPT	TDP1 cell CPT	IL-1B inflam inh	D3 antag	ClpP mod
COc1cccc(CNC(=O)CN2CCC(c3nc4ccc(C)cc4[nH]3)CC2)c1	n	u	u	-60.5	n	n
CCOC(=O)c1ccc(NC2=CC(c3ccc(O)c(OCC)c3)N(c3ccc(C(=O)OCC)cc3)C2=O)cc1 (stereo not drawn)	n	13µM	13µM	x	x	n
COc1ccc2cc(CN(CC3CCCO3)C(=O)Nc3ccccc3OC)c(=O)[nH]c2c1 (stereo not drawn)	n	4.6µM	4.1µM	n	u	x
CCOc1ccc(C(=O)c2cn(CC(=O)Nc3ccc4c(c3)OCO4)c3ccc(OCC)cc3c2=O)cc1	n	3.26µM	u	x	x	n
COc1ccc(C2c3[nH]c4ccccc4c3CCN2CCCn2cccn2)c(C)c1C (stereo not drawn)	n	13µM	11.6µM	n	n	x
COc1ccc(N(CC(=O)NCc2ccc(F)cc2)C(=O)c2snc(C(N)=O)c2N)cc1OC	n	n	n	n	n	n
CCN1C(=O)[C@H]2[C@@H](c3ccc(C(F)(F)F)cc3)N[C@]3(CCCN(Cc4ccc(C(F)(F)F)cc4)C3=O)[C@H]2C1=O	n	11.6µM	11.6µM	n	n	n
CCn1cc(C(=O)NCCc2ccccc2)c(=O)c2cc(F)c(N3CCN(C)CC3)cc21	n	u	u	n	n	u
O=C(c1ccco1)N(Cc1cc2cc3c(cc2nc1N1CCOCC1)CCC3)CC1CCCO1 (stereo not drawn)	x	n	n[9.04 µM]	x	x	x
O=C(NC1CCCC1)c1ccc(CSc2nc3cccnc3n2Cc2ccc(F)cc2)cc1	n	n	n	x	x	u
CCOC(=O)C1CCN(CC(O)COC(CC)c2ccccc2)CC1 (stereo not drawn)	n	n	n	n	n	n
COc1ccc(C(=O)N2CCC3(CCN(Cc4nccs4)CC3)CC2)cc1	x	n	n	x	x	x
COc1cc(C2=Nc3ccc(Br)cc3C(c3ccccc3)N2CC(=O)NN)cc(OC)c1OC (stereo not drawn)	n	n	n	n	-51	x
O=C(C=Cc1cccs1)c1cccs1	n	26µM	u	n	n	x
O=S1(=O)CC(N2CCN(CC3CC3)CC2)CN1Cc1ccccc1 (stereo not drawn)	n	n	u	n	-61	n
O=C(COC(=O)c1cnccn1)c1ccc(Cl)c([N+](=O)[O-])c1	n	u	u	-60	n	n
O=C(C[C@@H]1C/C=C\C[C@H](Cc2ccc(F)cc2)C(=O)OCCNC1=O)N[C@H](CO)Cc1ccccc1	n	16.4µM	u	n	n	n
Cc1cccc(OCC(=O)Nc2ccc(C(=O)Nc3ccccc3C(=O)O)cc2)c1C	n	n	n	n	n	n
